{"source": "PubChem BioAssay AID374", "about": "(University of Pittsburgh Molecular Library Screening Center, 2006)", "note": "Out of some 65,000 compounds screened, about 100 (0.15%) were called active. This excerpt belongs to a sample that is enriched for actives. Values without a mark were called inactive.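 Rule for the calls: active = inhibition above about 50% (limit read from the data); inconclusive = inhibition over screen mean plus 3 SD, below that limit; inactive = the rest.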"}
{"target": "Dual specificity protein phosphatase 1 (Homo sapiens) (UniProt P28562)", "sequence (P28562 whole entry, looked up)": "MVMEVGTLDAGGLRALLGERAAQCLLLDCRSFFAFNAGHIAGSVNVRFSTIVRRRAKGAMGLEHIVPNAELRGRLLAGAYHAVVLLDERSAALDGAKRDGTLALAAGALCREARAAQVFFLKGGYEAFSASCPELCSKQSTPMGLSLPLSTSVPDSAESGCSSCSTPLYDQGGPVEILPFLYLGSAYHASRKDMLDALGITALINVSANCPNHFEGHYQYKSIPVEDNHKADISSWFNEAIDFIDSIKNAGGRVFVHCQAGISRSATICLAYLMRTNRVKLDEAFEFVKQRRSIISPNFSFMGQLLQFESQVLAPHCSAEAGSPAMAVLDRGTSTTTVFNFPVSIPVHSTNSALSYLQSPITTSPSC", "assay": "blockers of human DUSP1 activity – biochemical, in vitro, primary screen (AID 374);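 note: 0% = DMSO max control wells and 100% = wells with enzyme stopped by NaOH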", "settings": "recombinant MKP-1, OMFP hydrolysis fluorescence; hits give high values;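 compounds tested at a single concentration somewhere between 10 and 100 µM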"}
{"smiles": "Cc1oc2nc(SCC(=O)NCc3cccnc3)nc(N)c2c1C", "inhibition": "32.5%"}
{"smiles": "COc1ccc(CCN2CNc3c(c(=O)n(C)c(=O)n3C)C2)cc1OC", "inhibition": "-8.44%"}
{"smiles": "CCCCOC(=O)c1[nH]c(C)c(C(=O)OC)c1C", "inhibition": "-26.1%"}
{"smiles": "CC/C(=N\\O)C(C)(C)/[N+]([O-])=C/c1ccc(Br)cc1", "inhibition": "4.53%"}
{"smiles": "Cn1c(SCC(=O)c2cccs2)nnc1-c1ccco1", "inhibition": "0.18%"}
{"smiles": "O=C(NCc1ccco1)c1cc(-c2cccnc2)nc2ccc(Cl)cc12", "inhibition": "18.9%"}
{"smiles": "Cc1nc2ccccc2cc1O", "inhibition": "-1.94%"}
{"smiles": "CCc1ccccc1NC(=O)CSc1nnc([C@@H](NC(=O)OC(C)(C)C)C(C)CC)o1", "note": "(some centres not stated)", "inhibition": "27.6%"}
{"smiles": "Cc1cc(C)c2c(c1)cc(C)c1nnc(SCC(=O)Nc3cc(C)on3)n12", "inhibition": "8.08%"}
{"smiles": "CC(=NC1CCN(Cc2ccccc2)CC1)c1c(O)[nH]c(=O)[nH]c1=O", "inhibition": "-4.49%"}
{"smiles": "O=C(CCS(=O)(=O)Cc1ccccc1F)NCCCN1CCCCC1", "inhibition": "5.21%"}
{"smiles": "CC(C)Cn1c(CCC(=O)O)ccc1-c1cccs1", "inhibition": "-3.65%"}
{"smiles": "COc1ccc(C(c2nnnn2Cc2cccs2)N2CCN(c3ccccc3)CC2)cc1OC", "note": "(configuration not stated)", "inhibition": "-17.2%"}
{"smiles": "Cn1c(CNC(=O)C(C)(C)C)nc2ccccc21", "inhibition": "4.69%"}
{"smiles": "CCCCOc1ccc(C(=O)NCc2ccco2)cc1", "inhibition": "-0.67%"}
{"smiles": "CC(CN1CCCCC1)OC(=O)c1ccccc1Cl", "note": "(configuration not stated)", "inhibition": "-18.9%"}
{"smiles": "COC(=O)c1ccc(NC(=O)CSc2nnc(-c3ccncc3)n2C)cc1", "inhibition": "-30.5%"}
{"smiles": "CCOC(=O)N1CCN(C(=O)c2ccc3nc4cc(Cl)ccc4c(=O)n3c2)CC1", "inhibition": "-0.24%"}
{"smiles": "CCOC(=O)C1=C(CC)Nc2ccccc2N=C1NC(=O)c1cccc(S(=O)(=O)N2CCCC2)c1", "inhibition": "17.2%"}
{"smiles": "NC(=O)CSc1oc(-c2cccs2)nc1S(=O)(=O)c1ccccc1", "inhibition": "6.79%"}
{"smiles": "CCCc1nc(-c2ccccc2O)n(-c2ccccc2)n1", "inhibition": "-14.3%"}
{"smiles": "Cn1c(C(=O)NCCN2CCc3ccccc3C2)cc2c(=O)[nH]c3ccccc3c21", "inhibition": "31%"}
{"smiles": "CSC1=N/C(=C\\C=C\\c2cccs2)C(=O)S1", "inhibition": "-1.19%"}
{"smiles": "N#Cc1nc(Cc2cccc3ccccc23)oc1NCc1ccc2c(c1)OCO2", "inhibition": "-0.11%"}
{"smiles": "O=C(NCC(F)(F)F)Nc1nnc(C(F)(F)F)s1", "inhibition": "-9.86%"}
{"smiles": "Cc1cc(C(=O)OCC(=O)NCc2ccco2)c(C)n1-c1ccccc1", "inhibition": "8.87%"}
{"smiles": "CCCC(NC(=O)c1ccccc1)c1nc2ccccc2n1Cc1ccc(C(=O)OC)o1", "note": "(configuration not stated)", "inhibition": "-11.6%"}
{"smiles": "COc1ccc2c(CC(=O)Nc3nnc(C4CC4)s3)coc2c1", "inhibition": "11.4%"}
{"smiles": "CC(CCc1ccccc1)NC(=O)c1ccc(Br)o1", "note": "(configuration not stated)", "inhibition": "9.59%"}
{"smiles": "CCOC(=O)N1CCN(C(=O)CN(c2ccc(C)c(C)c2)S(=O)(=O)c2ccccc2)CC1", "inhibition": "12.6%"}
{"smiles": "COc1ccc(NC(=O)C2CCCN(S(=O)(=O)c3cccc4cccnc34)C2)cc1OC", "note": "(configuration not stated)", "inhibition": "6.18%"}
{"smiles": "O=C(Nc1ccccc1)N(Cc1cccnc1)Cc1ccco1", "inhibition": "19.6%"}
{"smiles": "COCCCNC(=O)CCc1nc2cccnc2n1Cc1ccc(OC)cc1", "inhibition": "2.57%"}
{"smiles": "O=C(CSc1nc2[nH]ncc2c(=O)n1-c1ccccc1)N1CCCc2ccccc21", "inhibition": "50.2% (active)"}
{"smiles": "Cc1nc2nc3c(cn2n1)C(=O)CC(c1ccccc1)C3", "note": "(configuration not stated)", "inhibition": "-8.11%"}
{"smiles": "Cc1ccc(-c2noc(CCC(=O)Nc3ccccc3N3CCN(C)CC3)n2)cc1", "inhibition": "-3.7%"}
{"smiles": "COC(=O)[C@H](CCSC)NC(=O)Nc1ccc(OC)cc1", "inhibition": "-29.3%"}
{"smiles": "COCCCNC(=O)CSc1nc2ccc(N3CCOCC3)cc2c(=O)n1CCc1ccccc1", "inhibition": "25.1%"}
{"smiles": "Cc1cccc(N2CCN(C(=O)c3cc4c(=O)[nH]c5ccccc5c4n3C)CC2)c1C", "inhibition": "50.9% (active)"}
{"smiles": "CCOC(=O)N1CCN(Cc2oc(CO)cc(=O)c2O)CC1", "inhibition": "30.4%"}
{"smiles": "COc1ccc(-c2nnc(SCC(=O)c3ccco3)n2-c2ccccc2)cc1", "inhibition": "1.42%"}
{"smiles": "Cc1ccc2nc(NCCCNC(=O)c3cnccn3)c(C#N)cc2c1", "inhibition": "16.8%"}
{"smiles": "CC1=NCCN1S(=O)(=O)c1ccc(Br)c(C)c1", "inhibition": "-0.35%"}
{"smiles": "COc1cccc(N2CCN(C3CC(=O)N(c4ccc(Cl)cc4)C3=O)CC2)c1", "note": "(configuration not stated)", "inhibition": "9.47%"}
{"smiles": "CC(C)[C@H](NC(=O)Nc1ccc(S(N)(=O)=O)cc1)C(=O)O", "inhibition": "-4.12%"}
{"smiles": "COc1ccccc1NC(=O)C1=C(C)NC2=C(C(=O)CCC2)C1c1ccc(C)o1", "note": "(configuration not stated)", "inhibition": "11.7%"}
{"smiles": "COC(=O)C1=C(C)NC2=C(C(=O)c3ccccc32)C1c1ccc(-c2ccc(C(=O)O)cc2)o1", "note": "(configuration not stated)", "inhibition": "56% (active)"}
